A selection follows.
aSyn 5UTR act = Activators via SNCA 5'UTR binding, MLPCN; alpha-synuclein 5'UTR reporter, activators screen; activity score, % (tested at 7.5 µM), hits read low; hit rate 7.1% among 300,000; in the data active means activity score below about -60%
* marks the source's active call; other numbers are inactive results.

SMILES	aSyn 5UTR act
CCOC(=O)c1ccc(N=NN(C)C)cc1	-155.6*
Cc1cc(O)c(C(=O)/C=C/c2ccccc2)c(=O)o1	-103.2*
CCN1CCN(Cc2ccc(OCc3ccccc3)c(OC)c2)CC1	-89.6*
Cn1cc(-c2nc3ccccc3[nH]2)c2ccccc21	-124.2*
Cc1cc(NC(=O)CSc2ccc(-c3nc4cc(C)c(C)cc4[nH]3)cn2)no1	-99.9*
CC(C)(C)c1ccc(C(=O)CS(=O)(=O)c2ccccc2)cc1	-133.2*
O=C(CSc1nnc(NC(=O)c2ccccc2Cl)s1)Nc1ccc2c(c1)oc1ccccc12	-143.6*
COc1ccc(Cn2c(SCC#N)nc3ccc(N4CCOCC4)cc3c2=O)cc1	-88.5*
CC(=O)c1cccc(NC(=S)Nc2cccc3ccccc23)c1	-79.9*
COc1ccc(-n2cc(-c3ccc(Br)cc3)[nH]c2=S)cc1	-137.6*
CCCOC(=O)c1ccc(NC(=O)/C=C/c2cccs2)cc1	-209.0*
COc1ccc(NC(=O)c2oc3ccccc3c2C)c(OC)c1	-215.6*
O=C(COc1ccccc1Cl)Nc1cccnc1	-127.6*
Cc1cccc(CSc2nnc(-c3ccco3)n2C)c1	-70.4*
Cc1ccc(-c2cc(C(=O)Nc3cccnc3)[nH]n2)c(O)c1C	-201.6*
COc1ccc2nc(NC(=O)c3ccc(NS(=O)(=O)c4cccs4)cc3)sc2c1	-66.9*
CN(C)/C=N/c1cnc(C(=O)c2ccc(Cl)cc2)n1C	-202.0*
Cc1ncc(CO)c(/C=N/Nc2ccc(C(F)(F)F)cn2)c1O	87.6
Cc1ccc(NC(=S)Nc2ccc(OC(F)F)c(Cl)c2)cc1F	-105.1*
c1ccc(-c2ccc(SCc3cccnc3)nn2)nc1	-74.5*
S=C1c2ccccc2CN1c1ccccc1	-64.4*
Cc1cc2nc(/C=C/c3cccnc3)[nH]c2cc1C	92.1
CCOc1cc(/C=C2/NC(=O)N(CC(=O)OC)C2=O)ccc1O	-66.0*
O=C(Cn1cc(SCc2ccc(Cl)cc2)c2ccccc21)N1CCOCC1	-89.8*
O=C(OCC(F)(F)F)c1cccc(COc2ccc3ccccc3c2)c1	106.6
SMILES	aSyn 5UTR act
CCc1ccc(OCc2cnc(Cl)s2)cc1	-78.2*
COc1ccc(OCc2cc(C(=O)N(C)CCC3CCOCC3)no2)c(Cl)c1	-75.5*
CC(C)c1ccc(C2CC(c3ccc(Br)cc3)=NN2C(N)=S)cc1 (stereo not given)	-97.4*
COc1ccc(-c2csc(Nc3ncccc3C)n2)cc1	-117.5*
C/C(=N\Nc1nc(-c2ccccn2)nc2ccccc12)c1ccc(F)cc1	75.3
COC(=O)c1cccc(NC(=S)Nc2cccc(Cl)c2Cl)c1	-69.3*
O=C1/C(=C/C=C/c2ccco2)SC(=S)N1c1ccc(O)cc1	-78.2*
O=C(NC1CCCCCC1)c1ccc(OCC2CCCO2)cc1 (stereo not given)	-97.2*
C/C(=C\C(=O)Nc1nccs1)c1ccccc1	-197.1*
O=C(CCc1nnc(-c2ccsc2)o1)N1CCc2c(Cl)cccc2C1	-65.3*
COc1cccc(NC(=O)CSc2nnc(-c3cccc(OC(C)C)c3)n2N)c1	-73.2*
COc1cc(OC)cc(C(=O)Nc2ccc(Nc3ccccc3)cc2)c1	-164.7*
Cc1nc(S(=O)(=O)N2CCOCC2)c(C#N)c(C)c1Cl	-99.8*
COC(=O)c1ccc(S(=O)(=O)N2CCc3ccccc32)cc1	-95.5*
CCN(CC(=O)Nc1ccccc1C(F)(F)F)C(=O)c1oc2ccc(OC)cc2c1C	-64.7*
COc1ccc(C(=O)COc2ccccc2N2C(=O)C3C4C=CC(C4)C3C2=O)cc1 (stereo not given)	-81.6*
Cc1cc(C)cc(NC(=O)/C=C/c2ccc([N+](=O)[O-])s2)c1	-243.9*
CC(N=c1ccccn1C(=O)Nc1ccc(Cl)cc1)c1ccco1 (stereo not given)	-121.0*
Cc1ccc(C2=NN(S(C)(=O)=O)C(c3ccc4nccnc4c3)C2)cc1 (stereo not given)	-127.3*
Cn1c(NC(=O)/C=C/c2c(F)cccc2Cl)cc(=O)n(C)c1=O	-172.3*
O=C(CSc1nnc(-c2cccc(Cl)c2)o1)Nc1ccc2c(c1)OCCO2	-180.3*
Cn1c(CSc2ccccc2)c(C#N)c2ccccc21	-131.1*
COc1ccc2oc(=O)c(-c3nnc(N)s3)cc2c1	-97.0*
Cc1ccc(N=Nc2c(N)nn(-c3ccccc3)c2N)cc1	-182.9*
COc1cc(NC(=O)COc2ccccc2C)ccc1NC(=O)c1ccco1	-67.7*
SMILES	aSyn 5UTR act
Clc1ccccc1N=C1NN=C(c2cccs2)CS1	-160.1*
CCC(=O)NC(=S)Nc1ccc(NC(=S)NC(=O)c2ccccc2)cc1	-103.9*
COc1ccc(C2N=C(c3ccccc3)NO2)cc1OC (stereo not given)	-141.5*
N#Cc1c(-c2ccccc2)c(-c2ccccc2)nn(CC(=O)NNC(=O)Nc2ccccc2)c1=O	-91.8*
COc1cccc(-c2nn(C)c3sc(C(=O)Nc4ccc5c(c4)OCCO5)cc23)c1	-100.9*
O=C(O)c1ccc2noc(-c3ccccc3)c2c1	-119.1*
S=C(NNC(=S)Nc1ccccc1)Nc1ccccc1	-145.3*
CC(C)n1cc(CN2CCCC(C(=O)Nc3cccc(-c4cc5ccccc5[nH]4)c3)C2)cn1 (stereo not given)	58.2
CCC(=O)N1N=C(c2ccc(NS(C)(=O)=O)cc2)CC1c1ccc(N(C)C)cc1 (stereo not given)	-101.9*
O=C(N/N=C/c1cc(Br)cs1)c1ccc2c(c1)OCCO2	-343.5*
CNC(=S)Nc1ccc(-c2nc3ccc(C)cc3s2)cc1	-90.6*
Cc1cc2nc(-c3ccc(SCC(=O)N4CCN(C(=O)c5ccco5)CC4)nc3)[nH]c2cc1C	-87.6*
CC1(C)CC(=O)C(C(=O)/C=C/c2ccco2)C(=O)C1	-72.8*
COc1ccc(-c2nsc3c(N4CCN(C(=O)c5ccco5)CC4)ncnc23)cc1	-64.2*
Cc1cc(=O)oc2cc(NC(=O)c3ccnn3C)ccc12	-135.3*
Cc1c(O)ccc(C(=O)COc2ccc(F)cc2)c1O	-153.7*
CCCc1cc(C(=O)NCCc2ccccc2)no1	-91.2*
CSc1ccccc1OCc1cc(C(=O)NC(C)c2cnn(C)c2)no1 (stereo not given)	-61.7*
CCCCNC(=O)C1CCN(Cc2ccc(OCc3ccccc3)c(OC)c2)CC1	-114.7*
COc1ccc(/C=N/Nc2nc(C(=O)O)cs2)cc1	-78.4*
O=C(N/N=C/C=C\c1ccco1)c1ccccn1	-144.9*
O=C(NCCc1ccccc1)C(=O)Nc1nccs1	-83.9*
Cc1cccc(NC(=O)c2ccccn2)c1C	-111.8*
Cc1nnsc1S(=O)c1ccc(F)cc1 (stereo not given)	-68.2*
Cc1ccc(C2=Nc3ccccc3SC(c3cccc([N+](=O)[O-])c3)C2)cc1 (stereo not given)	-113.2*
SMILES	aSyn 5UTR act
COc1cccc(C(=O)Oc2ccccc2/C=C\C(=O)c2cc3ccccc3o2)c1	-191.9*
O=C(Nc1ccc2c(c1)OCO2)C1CCCCC1	-91.8*
COc1ccc(/C=C/C(=O)CCC(=O)O)cc1	-77.6*
Cc1ccc(-c2nc3ccccc3o2)cc1NC(=O)c1ccc2c(c1)OCO2	-150.8*
O=C(Nc1nc2ccc(Cl)cc2s1)C1CCCO1 (stereo not given)	-126.7*
CC(C)(C)c1ccc(OCC(O)CN2CCOCC2)cc1 (stereo not given)	-119.5*
CC(C)(C)c1ccc(/C=C/C(=O)Nc2cccnc2)cc1	-231.6*
Cc1ccc2nc(N(CCN(C)C)C(=O)c3cc(Cl)sc3Cl)sc2c1	-133.5*
Cc1occc1C(=O)Nc1sc2c(c1C(N)=O)CCCCC2	-175.6*
CN(C)S(=O)(=O)c1ccc(C(=O)NCCOc2ccc(F)cc2)cc1	-99.1*
Cc1nc2nc(-c3cccs3)[nH]c2cc1Br	-148.9*
O=C(NCc1ccncc1)C(=O)N/N=C/c1ccc(OCc2ccccc2)cc1	-92.7*
N#CCc1ccc(NC(=O)Nc2cccc(Cl)c2)cc1	-143.0*
CSc1ccc(C2C(C(=O)c3ccco3)=C(O)C(=O)N2c2nnc(SC)s2)cc1 (stereo not given)	-62.0*
CCc1ccc(Nc2n[n+](-c3ccccc3)c(-c3ccc(OCc4ccccc4)cc3)s2)cc1	-61.8*

Screening data: PubChem BioAssay, Broad Institute
